# Hits are enriched below; roughly 15% of the tested compounds scored in any of these assays.
# TDP1 cell CPT: qHTS for Inhibitors of human tyrosyl-DNA phosphodiesterase 1 (TDP1): qHTS in cells in presence of CPT | chicken DT40 Tdp1-/-;hTDP1 cells + 20 nM CPT, ATP luminescence, 48 h | Potency, µM (series often up to 46.2 µM), for the others: top-dose activity change, negative = growth inhibition, most hits filed as inhibitors | 12% of 420,000 active | AID 686979, 2013; further: nearly all actives have a fitted effect of over 55% in size
#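 Chicken DT40 Tdp1-/- cells stably complemented with human TDP1 were seeded at 400 cells/well in medium containing 20 nM camptothecin, exposed to pin-transferred compounds, and grown at 37 °C for at least 48 hr. Viability was read as ATP luminescence.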
# DT40 TDP1 no CPT: qHTS for Inhibitors of human tyrosyl-DNA phosphodiesterase 1 (TDP1): qHTS in cells in absence of CPT. DT40 Tdp1-/- hTDP1 cells, no CPT, ATP luminescence, 48 h. Potency, µM (top dose mostly 46.2 µM), inactives show top-dose activity change, negative = growth inhibition, most hits filed as inhibitors. 15% of 420,000 active; further: nearly all actives have a fitted effect of over 55% in size
#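 A cellular qHTS used chicken DT40 cells lacking endogenous Tdp1 but carrying stably transfected human TDP1. Compounds were applied without camptothecin, and cell growth kinetics were judged by ATP-dependent luminescence after ≥48 hr.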
# VP16 counter: VP16 counterscreen qHTS for inhibitors of ROR gamma transcriptional activity. Potency, µM (doses to about 53.6 µM), inactives show at the top dose activity, negative = inhibition, hits mostly inhibitors. Drosophila S2 Gal4-VP16 UAS-luciferase, luminescence, 20 h. AID 2546, 2010. 3.5% of 310,000 active;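 further: Gal4-VP16 expression switched on by copper sulfate through the metallothionein promoter; nearly all actives have a fitted effect of over 50% in size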
# ELG1 repair inh: qHTS screen for small molecules that inhibit ELG1-dependent DNA repair in human embryonic kidney (HEK293T) cells expressing luciferase-tagged ELG1; HEK293T ELG1-luciferase reporter, luminescence, 16 h; DNA damage induced by 5-fluorouridine; 2.3% of 330,000 active; Potency, µM (highest dose often 46.1 µM), without a hit: at the highest dose activity change, negative = inhibition, usual class: inhibitors; further: nearly all actives have a fitted effect of over 55% in size
#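 Step one: seed 2,000 cells per well. Step two: pin-transfer compound or DMSO alongside 5-fluorouridine. Step three: incubate 16 hr, 37 °C, 5% CO2. Step four: add ONE-Glo, wait 30 min, read luminescence.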
# 12-LOX inh: Primary qHTS assay for inhibitors of human arachidonate 12S-lipoxygenase (ALOX12): Round 2 | AID 1671190, 2021 | Polyunsaturated fatty acid lipoxygenase ALOX12 (Homo sapiens), P18054 | Potency, µM (doses to about 108 µM), inactives show at the top dose activity change, negative = inhibition, actives largely listed as inhibitors | 1.1% of 580,000 active | purified 12hLO, xylenol orange hydroperoxide absorbance
#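 Hydroperoxide product was detected by ferrous iron/xylenol orange as the 573 to 405 nm absorbance ratio. Arachidonic acid at 40 uM (final) was turned over for 30 min at room temperature by 150 nM human 12hLO, pH 7.0 Hepes buffer, after 15 min compound preincubation.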
# RORgamma inh: qHTS for inhibitors of ROR gamma transcriptional activity; Nuclear receptor ROR-gamma (Mus musculus), P51450; 5.4% of 310,000 active; Potency, µM (doses to about 53.6 µM), for the others: at the top dose activity change, negative = inhibition, actives largely listed as inhibitors; Drosophila S2 Gal4-RORgamma UAS-luciferase reporter, 20 h; further: nearly all actives have a fitted effect of over 60% in size
# Target sequence (P51450 whole entry, looked up, the tested form may be a part): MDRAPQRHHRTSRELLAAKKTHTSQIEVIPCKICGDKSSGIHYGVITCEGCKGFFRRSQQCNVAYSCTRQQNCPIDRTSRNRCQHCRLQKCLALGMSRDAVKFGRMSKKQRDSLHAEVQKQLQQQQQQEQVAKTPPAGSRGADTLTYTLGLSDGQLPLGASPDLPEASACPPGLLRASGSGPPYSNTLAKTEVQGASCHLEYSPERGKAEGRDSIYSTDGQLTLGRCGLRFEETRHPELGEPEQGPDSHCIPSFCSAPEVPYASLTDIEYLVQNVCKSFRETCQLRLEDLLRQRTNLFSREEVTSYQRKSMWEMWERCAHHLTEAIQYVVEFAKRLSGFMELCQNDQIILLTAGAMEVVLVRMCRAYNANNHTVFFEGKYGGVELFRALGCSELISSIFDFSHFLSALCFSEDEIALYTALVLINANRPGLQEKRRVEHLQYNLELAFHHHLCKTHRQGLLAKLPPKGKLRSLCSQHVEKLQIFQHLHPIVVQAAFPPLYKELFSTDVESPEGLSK
#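 Compounds are pin-transferred onto Drosophila Schneider cells expressing a copper-inducible Gal4–ROR gamma transactivation domain fusion. After 1 hr, copper sulfate is added to 700 uM final; luciferase is read 20 hr later.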
# * hit, by the source's call; i = inactive; ? = inconclusive; / = not tested or not shown; [ ] = remark or other dose. The call rests on the fitted dose curve; in most records, active means well fitted curve in the direction sought with a large enough effect; inconclusive means small, poorly fitted or top-dose-only effect, or another doubt; inactive means no such curve, though single readings can be large; an effect the other way counts as inactive or inconclusive. On the % scale 0 is the no-effect control and ±100 the full control effect; potency means the concentration at half of the fitted maximal effect.
SMILES,TDP1 cell CPT,DT40 TDP1 no CPT,VP16 counter,ELG1 repair inh,12-LOX inh,RORgamma inh
COC(=O)[C@H]1C[C@@H]1[C@H](NP(=O)(c1ccccc1)c1ccccc1)c1ccccc1,?,?,0.1%,13.3%,16.5%,22.5%
N#Cc1cc2c(cc1C(=O)c1cccs1)OCCO2,/,/,/,/,-5.3%,/
CNC(=O)Oc1ccc(-c2cn3cc(Cl)ccc3n2)cc1,20.6µM*,?,?,?,-12.2%,6.31µM*
COc1ccc(-n2c(C)nc3cc(C(=O)N4CCC5(CC4)OCCO5)ccc32)cc1,?,?,/,-2.6%,0.0%,-13.0%[0.365 µM]
COc1ccccc1N1CCN(Cc2ccc(Cl)cc2Cl)CC1,?,?,0.4%,-12.6%,?,-43.1%
C=C1C(=O)OC2CC3(C)OC3CCC(C)=CC(OC(C)=O)C12 (stereo unspecified),2.31µM*,2.59µM*,/,/,-7.1%,/
NC(=O)c1sc2nc3c(c(-c4cccs4)c2c1N)CCCC3,/,/,1.3%,2.31µM*,/,19.3%
CCOC(=O)c1cnc(N2CC2)nc1N,0.461µM*,0.92µM*,/,/,11.4%,/
COc1ccccc1Cc1c(-c2ccc(F)cc2)nc2cc(C)c(Br)c(C)n12,?,23.1µM*,/,/,-12.2%,/
CCCOP(=O)(OCCC)C(Nc1ccc(C(C)C)cc1)c1ccc([N+](=O)[O-])cc1 (stereo unspecified),?,16.4µM*,?,?,-20.8%,10.0%
COc1ccccc1N1CCN(Cc2c[nH]c3ccccc23)CC1,4.11µM*,5.8µM*,-1.9%,?,?,0.9%
O=c1[nH]c2ccccc2n1C1CCN(C(c2cccs2)c2nnnn2-c2ccc3c(c2)OCCO3)CC1 (stereo unspecified),2.91µM*,2.31µM*,/,/,4.0%,/
COc1ccc([C@@H]2CN(C(=O)c3sccc3C)[C@@H]3C4CCN(CC4)[C@@H]32)cc1,/,/,/,/,35.2%,/
CC1=CC(=O)NP(=O)(Oc2ccc3ccccc3c2)N1 (stereo unspecified),9.2µM*,10.3µM*,-3.1%,?,0.0%,4.2%
O=C1NC2(CCN(Cc3cccnc3)C2)Oc2ccccc21 (stereo unspecified),/,/,/,/,14.6%[176 µM],/
Cn1nc(-c2ccccc2)cc1[C@H]1CN2CC[C@H]1C[C@@H]2CNC(=O)c1ccco1,/,/,/,/,43.3%[176 µM],/
COC(=O)C1=C(c2ccc(Cl)c(C(F)(F)F)c2)C[C@@H]2CC[C@H]1N2C(=O)NCc1cc(C)oc1C(F)(F)F,?,20.6µM*,/,0.0%,-4.5%,/
CCOC(=O)c1ccc(S(=O)(=O)n2c(=O)oc3ccccc32)cc1,?,-22.3%,/,-13.3%,?,/
COc1ccc2c(c1)c(C(=O)OCC(=O)N(C)C)c(C)n2C1CC1,/,/,/,/,-17.7%,/
CCN(CC)C(=O)c1ccc(NC(=O)c2cc(S(=O)(=O)N3CCCCCC3)ccc2OC)cc1,-29.9%,?,/,-15.1%,-3.1%,/
CCOC(=O)[C@]12Cc3cc(C)ccc3[C@H]1N(C)C(=O)c1ccccc12,16.4µM*,16.4µM*,/,/,?,/
COc1cc(OC)c(NS(=O)(=O)c2cc(-c3cnc(C4CC4)o3)ccc2C)cc1Cl,13µM*,6.51µM*,/,/,-5.1%,/
O=C(CC1CCCC1)N1[C@H]2CC[C@@H]1c1cnc(-c3ccc(F)cc3)nc1C2,/,/,/,/,8.5%,/
O=S(=O)(c1ccccc1)N1[C@H]2CC[C@@H]1c1cncnc1C2,/,/,/,/,23.7%,/
N[C@H](C(=O)O)[C@@H]1CC(Cl)=NO1,1.68µM*,2.11µM*,/,/,/,/
SMILES,TDP1 cell CPT,DT40 TDP1 no CPT,VP16 counter,ELG1 repair inh,12-LOX inh,RORgamma inh
CCCCOc1ccc(CN2C(=O)C(=O)c3cc(C)ccc32)cc1OC,1.03µM*,0.731µM*,/,/,?,/
CCOC(=O)[C@]12Cc3c(cc(OC)c(OC)c3OC)[C@H]1N(C(C)C)C(=O)c1cc(OC)ccc12,9.2µM*,7.31µM*,/,/,?,/
COC(=O)[C@@]12CCCCN1[C@H](c1ccc(-c3ccc(Cl)c(Cl)c3)c(OC)c1)[C@H]1C(=O)N(C)C(=O)[C@H]12,18.4µM*,16.4µM*,/,-27.7%,-29.0%,/
COC(=O)[C@@]12CCCCN1[C@H](c1ccc(-c3ccc(Cl)c(Cl)c3)c(OC)c1)[C@@H]1C(=O)N(C)C(=O)[C@@H]12,11.6µM*,10.3µM*,/,/,14.8%,/
COc1ccc(S(=O)(=O)N2[C@H]3CC[C@@H]2c2cncnc2C3)cc1,/,/,/,/,-10.9%,/
Cc1cccc(-n2c(/C=C/c3c(C)[nH]c4ccccc34)nc3ccccc3c2=O)c1,?,?,/,/,0.0%,/
CC1=C(O)C(=O)C=C2C1=CC=C1C2(C)CCC2(C)C3CC(C)(C(=O)O)CCC3(C)CCC12C (stereo unspecified),1.3µM*,1.03µM*,/,/,4.47µM*,/
O=C1CSC(c2ccc(F)cc2F)c2cn[nH]c2N1 (stereo unspecified),/,/,/,/,12.1%,/
Cc1ccc(C)c(-n2c(C)nc3ccccc3c2=O)c1,?,?,-8.7%,0.0%,0.0%,24.4%
COC[C@H]1CCCN1C[C@H]1CN2CC[C@H]1C[C@@H]2CNC(=S)Nc1ccc(-n2cccn2)cc1,/,/,/,/,27.9%,/
O=C(c1ccc(C(F)(F)F)cc1)N1CCN(Cc2ccccc2)CC1,/,/,/,/,11.5%,/
CC1CC(C)CC(C)C(O)C(C#N)=CC=CCC(C2CCCC2C(=O)O)OC(=O)CC(O)C(C)C1 (stereo unspecified),0.0082µM*,0.103µM*,/,/,5.1%,/
CCCc1nnc(N2C[C@H]3COc4ccccc4C[C@@]3(C(=O)O)C2)s1,/,/,/,/,-17.0%,/
CC(N=Cc1c(O)n(C2CC2)c(=S)[nH]c1=O)c1ccccc1 (stereo unspecified),-0.5%,0.2%,-7.0%,1.8%,?,?
Nc1c(C(=O)Nc2cccc(F)c2)sc2nc(-c3cccs3)ccc12,?,-29.4%,/,/,-20.3%,/

# Screens: PubChem, National Center for Advancing Translational Sciences (NCATS)
